Source: PubChem BioAssay AID504832 (National Center for Advancing Translational Sciences (NCATS), 2011)
About 18,000 (5.8%) of roughly 310,000 compounds were called active. Inconclusive results (about 22%) are left out. The call rests on the fitted dose curve; in most records, active means well fitted inhibition curve with a large enough effect; inconclusive means small, poorly fitted or top-dose-only effect, or another doubt; inactive means no such curve, though single readings can be large or run the other way. What follows is part of a selection rich in actives, with near analogues and random picks from the rest. Where a call stands in place of a potency, no number is given.
Potency means the concentration at half of the fitted maximal effect.

Experiment: Primary qHTS for delayed death inhibitors of the malarial parasite plastid, 48 hour incubation
Conditions: P. falciparum luciferase growth in erythrocytes; series mostly up to 28.7 µM
Outline: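 Luminescence readout; reporter = integrated firefly luciferase in P. falciparum. RBC culture at 2% hematocrit, 0.1% parasitemia final, 37 C/5% CO2; decreased signal taken as growth inhibition.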
For `COc1ccc(NC(=O)CCn2ccnc2)c(OC)c1`, the Potency was “inactive”.
In the case of `O=C(c1nnc(-c2ccc(Cl)cc2)o1)C1CCCC1`, the Potency was “inactive”.
For `COc1ccc(C/C(C)=N/NC(=O)c2ccncc2)cc1`, the Potency was “inactive”.
With `O=C(NCCS(=O)(=O)NCc1ccc(F)cc1)c1ccccc1` the Potency was “inactive”.
For `CCCCn1c(N)c(N(CCC(C)C)C(=O)c2ccc([N+](=O)[O-])o2)c(=O)[nH]c1=O`, the Potency was “inactive”.
With `COCCn1c(SCC(=O)Nc2ccc3c(c2)CCC3)nc2ccccc2c1=O` the Potency was “inactive”.
With `CC1Sc2ccc(S(=O)(=O)CCC(=O)NCc3ccccc3Cl)cc2NC1=O` (centres undefined) the Potency was “inactive”.
For `COc1ccc(OC)c(-c2csc(-c3cccs3)n2)c1`, the Potency was “inactive”.
For `CN(C)c1ccc(N/C=C/C(=O)C(F)(F)F)cc1`, the Potency was 9.28 µM (active).
For `COc1ccccc1-n1c(SCC(=O)O)nc2sc3c(c2c1=O)CCC3`, the Potency was “inactive”.
For `Cc1c(CCC(=O)O)c(=O)oc2cc(OCc3ccc(Br)cc3)ccc12`, the Potency was “inactive”.
For `CN(C)CCCn1c(SCc2ccc(Cl)cc2)nnc1-c1ccncc1`, the Potency was “inactive”.
With `CC1(C)O[C@@H]2[C@H](O1)[C@@H](COS(=O)(=O)O)O[C@H]2n1ccc(=O)[nH]c1=O` the Potency was “inactive”.
For `CN1CCN(CCCCOc2cccc3ccccc23)CC1`, the Potency was “inactive”.
In the case of `CC1CCN(C(=O)COC(=O)c2cc(=O)[nH]c3ccccc23)CC1`, the Potency was “inactive”.
With `COc1cccc(C(=O)Nc2nnc(S(=O)(=O)N3CCCCC3)s2)c1` the Potency was “inactive”.
For `CC(=O)C1=C(C)NC(=O)NC1c1ccc2c(c1)OCO2` (centres undefined), the Potency was “inactive”.
In the case of `Cc1ccc(C)c(N2CCN(C(=O)Cn3ncn4cccc4c3=O)CC2)c1`, the Potency was “inactive”.
For `Cn1cccc1-c1nc2ccccc2n1C`, the Potency was “inactive”.
With `O=C(CC1CCCCC1)Nc1c2c(nn1-c1ccc(F)cc1)CS(=O)(=O)C2` the Potency was “inactive”.
With `O=S(=O)(c1ccccc1)N1CCC(c2ccccc2)CC1` the Potency was “inactive”.
In the case of `CCOC(=O)C1(CCOC)CCN(Cc2cc3ccccc3s2)CC1`, the Potency was “inactive”.
For `O=C(O)CCCn1c(=O)c2cccn2c2ccc(F)cc21`, the Potency was “inactive”.
In the case of `COc1ccccc1OCC(=O)Nc1c2c(nn1-c1ccc(F)cc1)CS(=O)(=O)C2`, the Potency was 10.4 µM (active).
For `CCCCCOc1ccc(/C=C/C(=O)NCCc2nc3ccccc3[nH]2)cc1OC`, the Potency was 10.4 µM (active).
With `c1ccc2c(c1)CSc1sccc1C2=C1CCNCC1` the Potency was 11.7 µM (active).
For `CCCCC(=O)Nc1nc(C)c(-c2csc(Nc3ccc(Cl)cc3)n2)s1`, the Potency was 4.65 µM (active).
In the case of `COc1ccccc1CC(=O)NCCc1c[nH]c2ccccc12`, the Potency was “inactive”.
In the case of `Cc1ccc(C(=O)CS(C)(=O)=O)cc1`, the Potency was “inactive”.
For `CC(=O)Nc1ccc(NC(=O)C2CCCN2S(=O)(=O)c2cccc(C(F)(F)F)c2)cc1` (centres undefined), the Potency was “inactive”.
For `C/C(=N\N(C)C)c1ccc(OCCOc2ccc([N+](=O)[O-])cc2)cc1`, the Potency was “inactive”.
With `CC1C(=O)Nc2ccc(S(=O)(=O)N3CCN(c4ccccc4F)CC3)cc2NC1=O` (centres undefined) the Potency was “inactive”.
In the case of `Cc1ccn2c(=O)c(C(=O)NCCC3=CCCCC3)c(O)nc2c1`, the Potency was “inactive”.
With `CC1CCC(NC(=O)CN(C)S(=O)(=O)c2ccc3c(c2)c(=O)n(C)c(=O)n3C)CC1` (centres undefined) the Potency was “inactive”.
With `CC(Sc1nncn1C)C(=O)Nc1cc(C(F)(F)F)ccc1N1CCOCC1` (centres undefined) the Potency was “inactive”.
With `CC(CCc1ccc(O)cc1)NCc1ccc(Cl)cc1Cl` (centres undefined) the Potency was “inactive”.
For `O=C(Nc1ccccn1)C1CCN(S(=O)(=O)c2ccc3c(c2)OCCO3)CC1`, the Potency was “inactive”.
For `O=C(CCN1C(=O)C2C3CCC(C3)C2C1=O)Nc1ccc(Cl)cc1Cl` (centres undefined), the Potency was “inactive”.
In the case of `Cc1ccc(CC2CC(=O)N(c3cc(C)ccc3C)C2=O)cc1` (centres undefined), the Potency was “inactive”.
In the case of `Cn1nc(-c2ccccc2)c2cc([N+](=O)[O-])ccc21`, the Potency was “inactive”.
In the case of `CCCCN(C(=O)CCNC(=O)NC12CC3CC(CC(C3)C1)C2)c1c(N)n(CCCC)c(=O)[nH]c1=O`, the Potency was 13.1 µM (active).
In the case of `COc1ccc(C(=O)C2CCCN(S(=O)(=O)c3cccc(C)c3)C2)c(C)c1` (centres undefined), the Potency was “inactive”.
With `Cn1c(Cc2cccs2)nnc1SCC(=O)Nc1ccccc1` the Potency was “inactive”.
With `Cc1nc(S(=O)(=O)c2ccc(Br)cc2)nc2c1CCC2` the Potency was “inactive”.
For `CCc1cc2c(NC(Cc3ccccc3)C(=O)O)ncnc2s1` (centres undefined), the Potency was “inactive”.
For `CCN(CC)c1ccc(NC(=O)CN2CCN(c3ccccn3)CC2)cc1`, the Potency was “inactive”.
With `O=C1/C(=C/c2ccc(F)cc2)SC(=S)N1CCCC(=O)N1CCCCC1CCO` (centres undefined) the Potency was 11.7 µM (active).
For `Cc1cccn2c(=O)c3cc(C(=O)NC4CCCCC4)sc3nc12`, the Potency was “inactive”.
For `C=CCNc1nc(N)c([N+](=O)[O-])c(NC2CCCCC2)n1`, the Potency was 14.7 µM (active).
In the case of `COc1ccc(C(=O)ON=C2c3ccccc3-c3ccccc32)cc1OC`, the Potency was “inactive”.
With `Oc1ccc(CN2CCN(c3ncccn3)CC2)cc1` the Potency was “inactive”.
For `CN1CCC[C@@H]1CCO[C@](C)(c1ccccc1)c1ccc(Cl)cc1`, the Potency was 12 µM (active).
For `COc1ccc(C(=O)NC(=S)N2CCNC(=O)C2CC(=O)OC(C)C)cc1` (centres undefined), the Potency was “inactive”.
For `O=C(CSc1nc2ccccc2c(=O)[nH]1)Nc1nc(-c2ccc(Br)cc2)cs1`, the Potency was “inactive”.
For `N/C(=N\OC(=O)N1c2ccccc2Sc2ccccc21)c1ccc(Br)cc1`, the Potency was 8.28 µM (active).
For `O=C(CCS(=O)(=O)c1ccccc1)NC1CCCC1`, the Potency was “inactive”.
With `CCN(CC)C(=O)CC(c1ccc2c(c1)OCO2)c1c(OC)cc(OC)c2c(-c3ccccc3)cc(=O)oc12` (centres undefined) the Potency was 11.7 µM (active).
In the case of `CN(CC(=O)NCCc1ccc(F)cc1)CC(=O)Nc1ccc(F)c(F)c1F`, the Potency was “inactive”.
For `COC(=O)C1(CCSC)NC(c2ccc(OC)cc2OC)C2C(=O)N(c3cccc(C(C)=O)c3)C(=O)C21` (centres undefined), the Potency was “inactive”.
In the case of `COc1ccc2c(C)cc(SCC(=O)NCC3CCCO3)nc2c1` (centres undefined), the Potency was “inactive”.
For `CCC(=O)Nc1ccc2nc(C)n(Cc3ccccc3Cl)c(=O)c2c1`, the Potency was 13.1 µM (active).
For `CCN1CCN(C(=O)C2CCN(S(=O)(=O)c3cc(Cl)ccc3Cl)CC2)CC1`, the Potency was “inactive”.
With `C/C(=N\NC(=O)Cc1ccc(Cl)cc1)c1ccccn1` the Potency was 1.47 µM (active).
For `CCC(C)(C)n1nnnc1CN1CCN(c2nc3ccc(C)cc3cc2C#N)CC1`, the Potency was “inactive”.
For `O=C(NC1CCCCC1)c1ccc2c(=O)n(CC3CCCO3)c(=O)[nH]c2c1` (centres undefined), the Potency was “inactive”.
With `CC1CCc2sc3nc(N4CCN(CCO)CC4)n4ncnc4c3c2C1` (centres undefined) the Potency was “inactive”.
With `N=c1oc2ccccc2cc1C(=O)NCc1ccccc1` the Potency was “inactive”.
With `CCOC(=O)c1cnc(-n2nc(C)cc2C)nc1NNc1cc(C)nc(-c2ccccc2)n1` the Potency was 3.29 µM (active).
For `CCN(CC)c1ccc(/C=N/Nc2nc(C)cc(C)n2)c(O)c1`, the Potency was 7.38 µM (active).
In the case of `COc1ccc(/C=C2\SC(=O)N(CCC(=O)NCCCn3ccnc3)C2=O)cc1`, the Potency was “inactive”.
For `COc1ccc(NC(=O)c2cnc(NS(=O)(=O)c3ccccc3)nc2)cc1`, the Potency was “inactive”.
For `COc1cc(NC(=O)c2ccc(-c3csc(C)n3)cc2)c(OC)cc1Cl`, the Potency was “inactive”.
In the case of `Cc1ccc(-c2csc3nnc(SCC(=O)NCc4ccco4)n23)cc1`, the Potency was 9.28 µM (active).
In the case of `COc1ccc(NC(=O)CSc2nc(SC)ns2)c(OC)c1`, the Potency was “inactive”.
For `CC(C)(C)NC(=O)C(c1ccco1)N(Cc1ccc2c(c1)OCO2)C(=O)Cn1nnc2ccccc21` (centres undefined), the Potency was 8.28 µM (active).
For `Cc1cccc(C)c1NC(=O)CSc1nnc(-c2ccccc2)n1Cc1ccc2c(c1)OCO2`, the Potency was “inactive”.
For `O=C(O)c1ccc(NC(=O)c2cn(-c3ccccc3)nc2-c2ccc(Cl)cc2)cc1`, the Potency was “inactive”.
With `COc1ccc(NC(=S)NCCNC(C)=O)cc1` the Potency was “inactive”.
With `COc1cccc(OCc2cc(C(=O)N3CCN(C(=O)c4ccco4)CC3)no2)c1` the Potency was “inactive”.
For `Nc1nc(SCC(=O)Nc2ccc(Cl)c([N+](=O)[O-])c2)n[nH]1`, the Potency was “inactive”.
With `CC(=O)N/C(=N/c1nc(C)cc(C)n1)Nc1ccc(F)cc1F` the Potency was “inactive”.
In the case of `O=C(NCCCc1ccccc1)C(=O)c1c[nH]c2ccccc12`, the Potency was “inactive”.
With `O=C(NCc1cccc(C(F)(F)F)c1)c1cccc(S(=O)(=O)N2CCN(Cc3ccccc3)CC2)c1` the Potency was “inactive”.
For `O=C(NC1CCCCC1)c1cc([N+](=O)[O-])ccc1N1CCOCC1`, the Potency was “inactive”.
For `Cc1ccc2c(c1)C1CN(C)CCC1N2C(=S)Nc1ccc(Cl)cc1Cl` (centres undefined), the Potency was “inactive”.
With `CC1CCCCC12NC(=O)N(CC(=O)Nc1ccc(S(=O)(=O)Nc3ncccn3)cc1)C2=O` (centres undefined) the Potency was “inactive”.
For `COc1cc(C(=S)N2CCOCC2)cc(OC)c1OC(=O)c1ccc([N+](=O)[O-])cc1[N+](=O)[O-]`, the Potency was “inactive”.
In the case of `CNC(=O)NC(=O)C(C)N1CCN(C/C=C/c2ccccc2)CC1` (centres undefined), the Potency was “inactive”.
For `O=C(Cn1nc([N+](=O)[O-])nc1Br)NC1CCCCC1`, the Potency was 1.47 µM (active).
For `COc1ccc(-n2c(=S)[nH]c3sc4c(c3c2=O)CCc2ccccc2-4)cc1`, the Potency was “inactive”.
In the case of `CCN1CCN(c2nc(Nc3cccc(F)c3)nc(N)c2[N+](=O)[O-])CC1`, the Potency was 13.1 µM (active).
For `Cc1ccc2nc(-c3cccc(Br)c3)cc(C(=O)Nn3cnnc3)c2c1`, the Potency was “inactive”.
For `COc1cccc(N2CC(NC(=O)c3ccc4ccccc4c3)CC2=O)c1` (centres undefined), the Potency was “inactive”.
With `COc1ccc(S(=O)(=O)n2nc(C)c(S(=O)(=O)N3CCOCC3)c2C)cc1` the Potency was “inactive”.
With `CCc1ccc(C(=O)OCC(=O)Nc2cccc(S(=O)(=O)NC3=NCCCCC3)c2)cc1` the Potency was 10.4 µM (active).
For `Cn1c(SCC(=O)N2CCCCC2)nc2c(c1=O)SCC2`, the Potency was “inactive”.
With `COc1cc(C(c2c(NC(=O)c3ccco3)sc(C)c2C)N2CCOCC2)cc(OC)c1OC` (centres undefined) the Potency was 10.4 µM (active).
In the case of `CSc1ccccc1NC(=O)C(C)N1C(=O)c2ccccc2S1(=O)=O` (centres undefined), the Potency was “inactive”.
For `Cc1ccc(-c2cc(C(=O)NC3CCN(Cc4ccccc4)CC3)c3ccccc3n2)cc1`, the Potency was 13.1 µM (active).
